Screens: PubChem, several laboratories
A1 inh – inhibitors of the anti-apoptotic protein A1, read as caspase activation; MEF A1-2A-BIM cells, Caspase-Glo 3/7 luminescence, 3 h; percent of clofoctol response, vehicle zero; caspase activation, % (test concentration not listed); 330,000 compounds, 0.066% hits; AID 2462;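 active = over half of replicate activation scores above 10%, or exactly half above 10 with the replicate mean above 10; inconclusive = replicate mean below 10 yet half the replicates above 10; inactive = over half of replicates below 10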
NTR1 ag – NTR1 (human) agonism; P30989; activation, % at 20 µM; 330,000 compounds, 0.17% hits; NTR1-U2OS beta-arrestin-GFP spot imaging, agonist mode; AID 493036;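 active = activation at or above 40% of the spot to cytoplasm intensity ratio, with at least 20 cells analyzed; inconclusive = wells under 20 cells, flagged as cytotoxic or low count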;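 also: 0% = DMSO without peptide and 100% = 100 nM NTR1 peptide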
Target sequence (P30989 whole entry, looked up): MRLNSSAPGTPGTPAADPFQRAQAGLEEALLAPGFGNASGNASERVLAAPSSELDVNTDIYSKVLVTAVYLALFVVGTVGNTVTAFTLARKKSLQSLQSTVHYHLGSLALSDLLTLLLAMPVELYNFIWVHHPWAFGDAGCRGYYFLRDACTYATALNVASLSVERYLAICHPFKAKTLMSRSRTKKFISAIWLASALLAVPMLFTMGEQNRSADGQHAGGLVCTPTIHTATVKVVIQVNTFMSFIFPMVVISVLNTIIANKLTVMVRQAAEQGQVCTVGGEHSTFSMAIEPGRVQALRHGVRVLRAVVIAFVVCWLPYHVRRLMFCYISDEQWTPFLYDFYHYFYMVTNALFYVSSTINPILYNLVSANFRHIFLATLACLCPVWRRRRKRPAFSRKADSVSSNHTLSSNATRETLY
Beta apoptosis – blocks beta cell apoptosis. INS-1E cytokine-induced death, ATP luminescence, 48 h; percent of positive-control rescue, neutral wells zero. protection from apoptosis, % (test concentration not listed). 300,000 compounds, 0.8% hits. AID 435005;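 active = Every replicate reaches about 75%, or at least half do and their mean reaches it too, limit read from the data; inconclusive = At least half of replicates reach the limit but their mean does not; inactive = Under half of replicates reach the limit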;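 also: 0% = cytokine-treated negative control wells and 100% = positive control rescue; higher means more ATP so stronger rescue from cytokine killing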
Jurkat NFkB inh – inhibitors of the PMA/ionomycin-induced NF-kB reporter in Jurkat cells; 330,000 compounds, 0.53% hits; inhibition, % at 4 µM; PMA/ionomycin-induced NF-kB luciferase reporter, luminescence; in the data active = inhibition above about 50%
697 NFkB inh – inhibitors of the PMA/ionomycin-induced NF-kB reporter in 697 B cells; 330,000 compounds, 0.33% hits; inhibition, % at 4 µM; 697 B-cell NF-kB luciferase reporter, 16 h; in the data active = inhibition above about 35%
Mdm2-MdmX inh – disrupts the human Mdm2-MdmX interaction; O15151+Q00987; SaOS-2 split-luciferase Mdm2/MdmX complementation, luminescence; inhibition, % at 8 µM; 330,000 compounds, 3% hits;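 active = inhibition of at least 50% at 8 µM in the primary screen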
Mdm2 MdmX conf – confirmation of human Mdm2/MdmX interaction inhibitors | Mdm2-MdmX binding, luminescent assay | 10,000 compounds, 55% hits | shares compounds with Mdm2-MdmX inh | inhibition, % at 8 µM; in the data active = inhibition above about 40%
Full FLuc ctr – full-length luciferase inhibition in Mdm2/MdmX counter-screen; inhibition, % at 8 µM; SaOS-2 full-length luciferase counterscreen, luminescence; 6,200 compounds, 77% hits; shares compounds with Mdm2-MdmX inh;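 active = mean inhibition at 8 µM reaching about 37%, which flags the compound as non-specific, limit read from the data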;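 also: p53-null SaOS-2 cells with luciferase driven by a doxycycline-inducible promoter; compound on cells about two nights before reading with doxycycline added after day one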
* = called active by the depositor; ? = inconclusive; . = no result given. Most compounds without a hit are left out; they make up all but 3.8% or so of the library.

SMILES	A1 inh	NTR1 ag	Beta apoptosis	Jurkat NFkB inh	697 NFkB inh	Mdm2-MdmX inh	Mdm2 MdmX conf	others
COCc1ccc(C(=O)NC2CCCc3c2cnn3-c2cc(C)cc(C)c2)s1 (centres undefined)	.	2	.	2	-17	22	.
CCOc1ccc(NC(=O)c2ccc(Cl)c(NC(=O)c3ccco3)c2)cc1	0	2	-2	-12	-26	8	.
Oc1ccc(C[C@H]2CNCCN2CCC23CC4CC(CC(C4)C2)C3)cc1	2	11	11	12	7	58*	17
COC(=O)c1sc(N)c(C(=O)OC)c1COC(=O)[C@@H](NS(=O)(=O)c1cccc(Cl)c1)C(C)C	0	3	-2	-3	3	54*	28
COc1ccc(N2CCc3c(C)nc4c(OC)cc(OC)cc4c32)c(OC)c1	0	10	14	23	-16	40	.
CC(C)Cc1ccc(CN2CCCC(NC(=O)CCn3cnnn3)C2)cc1 (centres undefined)	0	0	.	14	3	11	.
Cc1ccc(NC(=O)/C(=C/c2cccc([N+](=O)[O-])c2)NC(=O)C2CCCCC2)c(C)c1	1	2	42	14	28	88*	-15
COc1ccccc1NC(=O)NC1(C(=O)N2CCN(C)CC2)CCCCC1	0	2	-3	8	5	2	.
COc1cc2oc(=O)cc(-c3ccc(-c4ccc(CO)cc4)cc3)c2c(OC)c1OC	.	4	.	.	-10	68*	64*	Full FLuc ctr=48*
CN(C(=O)COC(=O)c1ccc2c(=O)n3c(nc2c1)CCC3)c1ccccc1	0	2	0	24	21	14	.
Cc1ccc(C(=O)C(c2ccccc2)N2Cc3ccccc3C2=N)cc1 (centres undefined)	-1	16	17	2	-20	79*	18
Cn1c(N)c(C(=O)COC(=O)Cc2ccc(Cl)c(Cl)c2)c(=O)n(C)c1=O	0	4	-4	17	3	0	.
Cc1cc(C(=O)CCl)c(C)n1CCc1ccc(Cl)cc1	14*	6	28	14	5	93*	69*	Full FLuc ctr=31
CN(C(=S)Nc1ccc(SC(F)F)cc1)C(c1ccccc1)c1ccccc1	0	2	-7	8	11	56*	7
COc1cc([N+](=O)[O-])cc(/C=N/NC(=O)C(C)Nc2ccccc2C)c1O (centres undefined)	0	0	17	-4	-6	51*	26	Full FLuc ctr=67*
O=C(NNS(=O)(=O)c1ccccc1)c1cccc(F)c1	0	1	-7	-8	-14	8	.
CC(=O)Nc1ccc(Nc2c([N+](=O)[O-])c(=O)n(-c3ccccc3)c3ccccc23)cc1	-1	0	-1	12	7	61*	13
COc1ccc(/C=N/NC(=O)c2cccnc2)cc1COc1ccc(NC(C)=O)cc1	0	3	6	40	-22	52*	26
CCc1nc2oc3ccccc3c(=O)c2c(=O)n1-c1ccc(C)cc1	-2	0	4	-91	-116	-109	.
COc1ccc(S(=O)(=O)Nc2ccccc2)cc1	2	2	1	-1	-13	-14	.
Nc1ccc2c(c1)OC1(CCCC1)O2	0	2	2	0	-6	70*	80*	Full FLuc ctr=37*
CCc1ccc(N2CC(C(=O)Nc3cccc(C(=O)NC4CC4)c3)CC2=O)cc1 (centres undefined)	-1	-2	0	-16	0	-20	.
COc1ccccc1NC(=O)c1cc2c(CO)cnc(C)c2oc1=Nc1cc(OC)c(OC)c(OC)c1	0	-1	4	0	4	-11	.
CCOC(=O)C1CCCN(S(=O)(=O)CCNC(=O)c2ccccc2)C1 (centres undefined)	1	1	.	-16	-30	-5	.
C#CCOCCOCCOCCNc1nc(N2CCN(C(=O)CCCCCCCCCCNC(=O)[C@H]([C@@H](C)CC)n3cc(CCCCCN)nn3)CC2)nc(N2CCN(C(=O)CCCCCCCCCCNC(=O)[C@@H]([C@H](C)O)n3cc(C)nn3)CC2)n1	0	16	81*	49	-25	98*	55*	Full FLuc ctr=40*
SMILES	A1 inh	NTR1 ag	Beta apoptosis	Jurkat NFkB inh	697 NFkB inh	Mdm2-MdmX inh	Mdm2 MdmX conf	others
COc1ccccc1N1CCN(C2CCCN(C(=O)CCC(=O)N(C)C)C2)CC1 (centres undefined)	1	1	0	1	10	23	.
COc1ccccc1CN1CCC(CNS(=O)(=O)c2cc(-c3onc(C)c3C)ccc2OC)CC1	1	-1	0	20	-3	51*	33
COCCCn1c(=NC(C)=O)c(C#N)cc2c(=O)n3cccc(C)c3nc21	-3	1	-23	-2	-26	10	.
CCOc1ccc(Br)cc1S(=O)(=O)NC1CC(C)(C)NC(C)(C)C1	0	1	.	-5	6	-2	.
COc1ccc(C(=O)Nc2nnc(SCC(=O)NCc3ccco3)s2)c(OC)c1	-1	0	-5	-55	31	-42	.
CCC(C)Nc1ccc(NC(C)CC)cc1 (centres undefined)	0	24	109*	-2	-3	97*	68*	Full FLuc ctr=18
COc1ccc2c(C)cc(SCC(=O)NC3CCCC3)nc2c1	0	0	3	1	-3	31	.
COc1ccc(-c2nc3ccc(N4CCCC4)cc3c(=O)[nH]2)cc1OC	-1	2	-3	38	-21	52*	57*	Full FLuc ctr=56*
O=C(Cc1ccc(Br)cc1)OCC(=O)N1CCOCC1	-1	1	2	-11	-23	-22	.
COc1ccc(NC(=O)Cn2nnc(C(=O)Nc3ccc(F)c(Cl)c3)c2N)cc1	0	0	1	9	-2	59*	34	Full FLuc ctr=83*
Cc1cc2nc(-c3ccc(SCC(=O)NC(C)C)nc3)[nH]c2cc1C	-2	1	7	-70	-44	-52	.
COc1cc(OC)c2c(-c3ccccc3)cc(=O)oc2c1C(CCN1CCCC(C)C1)c1ccc2c(c1)OCO2 (centres undefined)	0	32	67	-1	3	74*	37	Full FLuc ctr=77*
COc1ccc(C(=O)OCC(=O)Nc2ccc([N+](=O)[O-])cc2OC)c(O)c1	0	5	9	-8	12	84*	8
OCCN1CCN(c2nc(-c3ccccc3)nc3c2oc2ccccc23)CC1	?	16	17	-11	-6	54*	38	Full FLuc ctr=54*
C=C(CC[C@@H](O)C(C)(C)O)[C@H]1CC[C@]2(C)[C@@H]1CCC1[C@@]3(C)CC[C@H](O)C(C)(C)C3CC[C@]12C (some centres undefined)	2	14	-2	5	-14	28	.
Cc1ccc(NC(=O)COc2cccc3ccccc23)c(O)c1	-1	0	-1	8	10	-1	.
COc1ccccc1NC(=S)N=Nc1c(O)[nH]c2ccc(Br)cc12	1	10	?	41	2	70*	75*	Full FLuc ctr=57*
